Source: PubChem BioAssay (NCATS)
Inconclusive results are not listed. Unmarked numbers belong to inactive results. Active and inactive are the calls of the source. Calls follow the shape of the dose curve; as a rule, active = well fitted inhibition curve with a large enough effect; inconclusive = small, poorly fitted or top-dose-only effect; inactive = flat fitted curve, though single readings scatter.

These molecules were tested on SC27B (assay: qHTS profiling for inhibitors of Plasmodium falciparum proliferation (AID 504749; also: nearly all actives have a fitted effect of over 60% in size;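 as to activity, negative = inhibition: 0% = DMSO vehicle and full inhibition = artemisinin control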)). Conditions: P. falciparum in erythrocytes, SYBR Green DNA, 72 h; series mostly up to 28.7 µM; activity, negative = inhibition: at the top concentration.
In short: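 SYBR Green fluorescence (ex 485 nm, em 535 nm) reports parasite DNA after 72 h compound exposure of infected red cells at 0.3% parasitemia, 2.5% hematocrit; signal normalized to 0.29 uM artemisinin and vehicle wells.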
Potency is read from the fitted curve at half-maximal effect.

Structure (SMILES)	activity, negative = inhibition	Potency
Cc1cccc(C)c1OCC(C)N (centres undefined)	-14.3%	
CC1(C)O[C@H]2C[C@@H]3[C@H]4CCC5=CC(=O)C=C[C@]5(C)[C@@]4(F)[C@@H](O)C[C@]3(C)[C@]2(C(=O)CO)O1	-12%	
COc1ccc(Cc2nccc3cc(OC)c(OC)cc23)cc1OC	-6% [at 12.8 µM]	
CC(=O)c1ccc(S(=O)(=O)NC(=O)NC2CCCCC2)cc1	4.56%	
CC1=C(/C=C/C(C)=C/C=C/C(C)=C/C(=O)Nc2ccc(O)cc2)C(C)(C)CCC1		10 µM (active)
CC(=O)N[C@@H](CS)C(=O)O	8.27%	
Cc1cnc(C(=O)O)c[n+]1[O-]	4.8%	
O=C1NC(=O)C(c2ccccc2)(c2ccccc2)N1	-3.36%	
CN(C)CCC(c1ccccc1)c1ccccn1 (centres undefined)	6.84%	
O=C1NCC2(CCN(CCc3ccccc3)CC2)O1	2.2%	
CC(=O)O[C@]1(C(C)=O)CC[C@H]2[C@@H]3C=C(Cl)C4=CC(=O)[C@@H]5C[C@@H]5[C@]4(C)[C@H]3CC[C@@]21C	-10.4%	
NC(N)=Nc1nc(CSCC/C(N)=N/S(N)(=O)=O)cs1	12.5%	
CCCCCN(C)CCC(O)(P(=O)(O)O)P(=O)(O)O	7.21%	
NCCS	8.78%	
COc1ccccc1N1CCN(CCCNc2cc(=O)n(C)c(=O)n2C)CC1		inactive
O=C(NCCN1CCOCC1)c1ccc(Cl)cc1	7.08%	
C[C@@H](O)[C@H]1C(=O)N2C(C(=O)O)=C(S[C@@H]3CN[C@H](C(=O)N(C)C)C3)[C@H](C)[C@H]12	6.69%	
CC(=O)CCCCn1c(=O)c2c(ncn2C)n(C)c1=O	-0.801% [at 12.8 µM]	
O=C(O)c1cc(-c2ccccc2)nc2ccccc12	2.06%	
